# Laboratory results taken from PubChem BioAssay (NCI).
# This is part of a sample that, as a whole, favours compounds with a hit. Of some 79,000 tested, about 15% had one in any assay. Values without a mark were called inactive. Calls of active or inactive are those of the source. Rule as the data show it: active = growth inhibition above about 70%; inactive = the rest.
# Experiments:
# [1] = NCI Yeast Anticancer Drug Screen. Data for the rad52 strain (AID 147);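 also: 0% = growth of vehicle-treated control cultures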; details: S. cerevisiae rad52 mutant growth inhibition, active compounds read high
# In short: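 Growth of repair-deficient yeast cells was compared between compound-treated and vehicle-treated cultures to give percent inhibition.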
# [2] = NCI Yeast Anticancer Drug Screen. Data for the wt1 strain (AID 149);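 also: 0% = growth of vehicle-treated wt1 cultures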; details: S. cerevisiae wt1 strain (SPY 50644) growth inhibition, active compounds read high
# In short: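 Compounds are added to wt1 yeast cultures. Growth is then measured. Inhibition is expressed relative to vehicle-treated controls.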
# [3] = NCI Yeast Anticancer Drug Screen. Data for the rad50EPP+ strain (AID 151);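 also: 0% = growth of vehicle-treated control cultures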; details: S. cerevisiae rad50 mutant strain, active compounds read high
# In short: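 Measured: growth inhibition of rad50EPP+ yeast. Reference: vehicle-treated controls. Screen uses strains with defined genetic alterations in DNA damage repair or cell cycle control.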
# [4] = NCI Yeast Anticancer Drug Screen. Data for the mgt1 strain (AID 153); details: S. cerevisiae mgt1 mutant growth inhibition, active compounds read high
# In short: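 Compounds were applied to mgt1 mutant yeast, and growth was then compared against vehicle-treated control cultures to give percent inhibition.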
# [5] = NCI Yeast Anticancer Drug Screen. Data for the rad50 strain (AID 155);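 also: 0% = growth of vehicle-only cultures of the same strain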; details: S. cerevisiae rad50 strain growth inhibition, active compounds read high
# In short: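 Inhibition values express reduced yeast growth in compound-treated cultures relative to vehicle-treated controls.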
# [6] = NCI Yeast Anticancer Drug Screen. Data for the mec2-1 strain (AID 157); details: S. cerevisiae mec2-1 strain, active compounds read high
# In short: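 Compounds were applied to mec2-1 yeast cells. Their growth was then compared with that of vehicle-treated cultures to give growth inhibition.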
# [7] = NCI Yeast Anticancer Drug Screen. Data for the rad14 strain (AID 159);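 also: 0% = growth of vehicle-treated control cultures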; details: S. cerevisiae rad14 strain growth inhibition, active compounds read high
# In short: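 A mutant yeast strain defective in DNA damage repair is treated with compound; inhibition of its growth is scored against untreated, vehicle-exposed cultures.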
# [8] = NCI Yeast Anticancer Drug Screen. Data for the sgs1 mgt1 strain (AID 161);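 also: 0% = growth of cultures given vehicle only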; details: S. cerevisiae sgs1 mgt1 strain, active compounds read high
# In short: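 Compounds are added to genetically altered yeast, and growth is compared with cultures given vehicle alone to give percent inhibition.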
# [9] = NCI Yeast Anticancer Drug Screen. Data for the CLN2oe strain (AID 163);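 also: 0% = growth of vehicle-only control cultures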; details: S. cerevisiae CLN2oe strain, active compounds read high
# In short: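 Cells of an engineered yeast line with disturbed cell-cycle regulation are treated with compound. Inhibition of growth is then calculated relative to the vehicle-treated reference.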
# [10] = NCI Yeast Anticancer Drug Screen. Data for the cln2 rad14 strain (AID 165);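 also: 0% = growth equal to vehicle treated cultures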; details: S. cerevisiae cln2 rad14 strain, active compounds read high
# In short: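 Strain: cln2 rad14 yeast, altered in cell cycle control and DNA damage repair. Read-out: growth inhibition vs vehicle.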
# [11] = NCI Yeast Anticancer Drug Screen. Data for the bub3 strain (AID 167); details: S. cerevisiae bub3 mutant strain, active compounds read high
# In short: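 Steps: expose the mutant yeast strain to compound; grow alongside vehicle-treated cultures; measure growth; express inhibition against the vehicle cultures.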
# [12] = NCI Yeast Anticancer Drug Screen. Data for the wt2 strain (AID 169);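 also: 0% = growth of vehicle-treated yeast cultures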; details: S. cerevisiae wt2 strain growth inhibition, active compounds read high
# In short: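 Growth of compound-treated yeast is measured and expressed as inhibition relative to vehicle-only controls.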
# [13] = NCI Yeast Anticancer Drug Screen. Data for the mlh1 strain (AID 171);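 also: 0% = growth of vehicle-treated control cultures of the same strain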; details: S. cerevisiae mlh1 strain growth inhibition, active compounds read high
# In short: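 Test agents were incubated with yeast bearing a defined DNA damage repair or cell cycle control alteration; values are growth inhibition normalised to vehicle-treated cultures.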
# [14] = NCI Yeast Anticancer Drug Screen. Data for the sgs1 strain (AID 173);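 also: 0% = growth of vehicle-only control cultures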; details: S. cerevisiae sgs1 mutant, active compounds read high
# In short: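 Strain with an altered DNA repair or cell cycle pathway exposed to compound. Growth then measured. Value = inhibition versus vehicle control.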
# [15] = NCI Yeast Anticancer Drug Screen. Data for the mlh1 rad18 strain (AID 175); details: S. cerevisiae mlh1 rad18 strain growth inhibition, active compounds read high
# In short: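 A repair-deficient yeast strain is exposed to test compound, and growth is scored relative to vehicle-treated controls.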
# [16] = NCI Yeast Anticancer Drug Screen. Data for the rad18 strain (AID 177); details: S. cerevisiae rad18 mutant growth inhibition, active compounds read high
# In short: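 DNA-repair-defective yeast; compound treatment; growth inhibition scored against vehicle.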
# [17] = at 5.0 µM (retest, dose inferred, filed as 0.5)
# [18] = at 50.0 µM (retest, dose inferred, filed as 5.0)
smiles,measurement,setting,value
O=P(Oc1ccc(Cl)cc1)(Oc1ccc(Cl)cc1)N1CC1,growth inhibition,[1]; at 1.2 µM,-1%
same,growth inhibition,[1]; at 3.7 µM,1%
same,growth inhibition,[1]; at 11.0 µM,0%
same,growth inhibition,[1]; at 33.0 µM,8%
same,growth inhibition,[1]; at 100.0 µM,53%
same,growth inhibition,[2]; at 1.2 µM,-2%
same,growth inhibition,[2]; at 3.7 µM,-6%
same,growth inhibition,[2]; at 11.0 µM,-4%
same,growth inhibition,[2]; at 33.0 µM,-2%
same,growth inhibition,[2]; at 100.0 µM,2%
same,growth inhibition,[3]; at 1.2 µM,-3%
same,growth inhibition,[3]; at 3.7 µM,-1%
same,growth inhibition,[3]; at 11.0 µM,4%
same,growth inhibition,[3]; at 33.0 µM,6%
same,growth inhibition,[3]; at 100.0 µM,-4%
same,growth inhibition,[4]; at 1.2 µM,-6%
same,growth inhibition,[4]; at 3.7 µM,-3%
same,growth inhibition,[4]; at 11.0 µM,-5%
same,growth inhibition,[4]; at 33.0 µM,-4%
same,growth inhibition,[4]; at 100.0 µM,49%
same,growth inhibition,[5]; at 1.2 µM,2%
same,growth inhibition,[5]; at 3.7 µM,1%
same,growth inhibition,[5]; [17],-9%
same,growth inhibition,[5]; at 11.0 µM,2%
same,growth inhibition,[5]; at 33.0 µM,8%
same,growth inhibition,[5]; [18],43%
same,growth inhibition,[5]; at 50.0 µM,4.75%
same,growth inhibition,[5]; at 100.0 µM,79% (active)
same,growth inhibition,[6]; at 1.2 µM,-3%
same,growth inhibition,[6]; at 3.7 µM,-1%
same,growth inhibition,[6]; [17],4%
same,growth inhibition,[6]; at 11.0 µM,-2%
same,growth inhibition,[6]; at 33.0 µM,-1%
same,growth inhibition,[6]; [18],6%
same,growth inhibition,[6]; at 50.0 µM,14.3%
same,growth inhibition,[6]; at 100.0 µM,28%
same,growth inhibition,[7]; at 1.2 µM,0%
same,growth inhibition,[7]; at 3.7 µM,1%
same,growth inhibition,[7]; at 11.0 µM,5%
same,growth inhibition,[7]; at 33.0 µM,19%
same,growth inhibition,[7]; at 100.0 µM,90% (active)
same,growth inhibition,[8]; [17],-10%
same,growth inhibition,[8]; [18],35%
same,growth inhibition,[8]; at 50.0 µM,18.9%
same,growth inhibition,[9]; at 1.2 µM,-4%
same,growth inhibition,[9]; at 3.7 µM,-5%
same,growth inhibition,[9]; at 11.0 µM,6%
same,growth inhibition,[9]; at 33.0 µM,14%
same,growth inhibition,[9]; at 100.0 µM,48%
same,growth inhibition,[10]; [17],-17%
same,growth inhibition,[10]; [18],48%
same,growth inhibition,[10]; at 50.0 µM,9.3%
same,growth inhibition,[11]; at 1.2 µM,-4%
same,growth inhibition,[11]; at 3.7 µM,-2%
same,growth inhibition,[11]; [17],-23%
same,growth inhibition,[11]; at 11.0 µM,-5%
same,growth inhibition,[11]; at 33.0 µM,2%
same,growth inhibition,[11]; [18],27%
same,growth inhibition,[11]; at 50.0 µM,34.4%
same,growth inhibition,[11]; at 100.0 µM,32%
same,growth inhibition,[12]; at 1.2 µM,-11%
same,growth inhibition,[12]; at 3.7 µM,-13%
same,growth inhibition,[12]; at 11.0 µM,-14%
same,growth inhibition,[12]; at 33.0 µM,-8%
same,growth inhibition,[12]; at 100.0 µM,46%
same,growth inhibition,[13]; at 1.2 µM,-3%
same,growth inhibition,[13]; at 3.7 µM,-3%
same,growth inhibition,[13]; at 11.0 µM,-4%
same,growth inhibition,[13]; at 33.0 µM,2%
same,growth inhibition,[13]; at 100.0 µM,59%
same,growth inhibition,[14]; at 1.2 µM,-1%
same,growth inhibition,[14]; at 3.7 µM,-23%
same,growth inhibition,[14]; at 11.0 µM,2%
same,growth inhibition,[14]; at 33.0 µM,13%
same,growth inhibition,[14]; at 100.0 µM,92% (active)
same,growth inhibition,[15]; [17],-8%
same,growth inhibition,[15]; [18],83% (active)
same,growth inhibition,[15]; at 50.0 µM,32.1%
same,growth inhibition,[16]; at 1.2 µM,-5%
same,growth inhibition,[16]; at 3.7 µM,-1%
same,growth inhibition,[16]; at 11.0 µM,0%
same,growth inhibition,[16]; at 33.0 µM,3%
same,growth inhibition,[16]; at 100.0 µM,47%
